Screening data (PubChem BioAssay)
Most compounds without a hit are left out; they make up all but 17% or so of the library.
HepG2 viability – qHTS for Inhibitors of TGF-b: Cytotox Counterscreen; HepG2 CAGA-GFP viability, ATP luminescence, 18 h; Potency, µM (doses to about 46.1 µM), for inactives: at the highest dose activity change, negative = cytotoxicity, hits mostly cytotoxic; hit rate 0.76% among 410,000
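HepG2 CAGA-GFP cells (1000/well, DMEM with 1% FBS) received compound, then TGF-beta at 500 pg/mL final, and were incubated 18 hours at 37 degrees C. Viability was read by CellTiter-Glo luminescence. Media-only wells were set as complete cell-killing and DMSO as no toxicity.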
TDP1 cell noCPT – qHTS for Inhibitors of human tyrosyl-DNA phosphodiesterase 1 (TDP1): qHTS in cells in absence of CPT; AID 686978, 2013; DT40 Tdp1-/- hTDP1 cells, no CPT, ATP luminescence, 48 h; Potency, µM (doses to about 46.2 µM), for the others: top-dose activity change, negative = growth inhibition, actives largely listed as inhibitors; hit rate 15% among 420,000; note: % is set by controls: 0 for no effect and ±100 for the full control effect; nearly all actives have a fitted effect of over 55% in size
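Compound effects on proliferation are scored in DT40 Tdp1-/-;hTDP1 cells in the absence of CPT. ATP levels (CellTiter-Glo luminescence) are recorded after a ≥48 hr, 37 °C incubation.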
HT1080 IDH1KD tx – qHTS for induction of synthetic lethality in tumor cells producing 2HG: qHTS for the HT-1080-IDH1KD cell line. HT-1080 IDH1 knockdown viability, ATP luminescence, 48 h. Potency, µM (top dose mostly 46.1 µM), inactives show at the top dose activity, negative = toxicity, actives largely listed as cytotoxic. hit rate 2% among 360,000;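 note: 0% = DMSO wells and -100% = cell-free medium wells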
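Assay cells: HT-1080 with IDH1 knockdown, 750 per well, RPMI/5% FBS. Exposure: 48 h at 37 °C following 2 h pre-incubation. Read: CellTiter-Glo luminescence; fitted concentration-response, curve class assigned.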
HT1080NT lethal – qHTS for induction of synthetic lethality in tumor cells producing 2HG: qHTS for the HT-1080-NT fibrosarcoma cell line | HT-1080-NT fibrosarcoma viability, CellTiter-Glo ATP luminescence, 48 h | Potency, µM (doses to about 46.1 µM), inactives show at the highest dose activity, negative = less viability, actives largely listed as cytotoxic | hit rate 1.6% among 360,000 | AID 686970, 2013;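 note: NT is the 2HG producing partner of a matched IDH1 knockdown line; 0% = DMSO-treated cells and -100% = media-only wells without cells; nearly all actives have a fitted effect of over 55% in size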
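Luminescent CellTiter-Glo readout after 48 hours of compound exposure at 37 degrees C defined viability of HT-1080-NT cells. Activity was normalized to DMSO wells and cell-free media wells; concentration-response curves were fitted and assigned curve classes.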
TGFb SMAD3 inh – qHTS for Inhibitors of TGF-b | HepG2 CAGA-GFP TGF-b/SMAD3 reporter, GFP fluorescence, 18 h; TGF-beta stimulated, 500 pg/mL final | Potency, µM (series often up to 46.1 µM), for inactives: top-dose activity, negative = inhibition, actives largely listed as inhibitors | hit rate 1.2% among 410,000 | AID 588855, 2011; note: % is set by controls: 0 for no effect and ±100 for the full control effect; nearly all actives have a fitted effect of over 65% in size
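Using HEPG2 CAGA-GFP reporter cells at 1000 cells/well, we pinned test compounds, stimulated with recombinant TGF-beta (500 pg/mL final) and measured total well GFP after 18 h.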
TDP1 cell CPT – qHTS for Inhibitors of human tyrosyl-DNA phosphodiesterase 1 (TDP1): qHTS in cells in presence of CPT; chicken DT40 Tdp1-/-;hTDP1 cells + 20 nM CPT, ATP luminescence, 48 h; Potency, µM (doses to about 46.2 µM), without a hit: at the top dose activity change, negative = growth inhibition, usual class: inhibitors; hit rate 12% among 420,000; AID 686979, 2013; note: % is set by controls: 0 for no effect and ±100 for the full control effect; nearly all actives have a fitted effect of over 55% in size
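Chicken DT40 Tdp1-/- cells stably complemented with human TDP1 were seeded at 400 cells/well in medium containing 20 nM camptothecin, exposed to pin-transferred compounds, and grown at 37 °C for at least 48 hr. Viability was read as ATP luminescence.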
Starred values were filed as active, the others as inactive; ? = inconclusive; nt = no result shown. Calls come from the whole dose curve; as a rule, active = well fitted curve in the direction sought with a large enough effect; inconclusive = small, poorly fitted or top-dose-only effect, or another doubt; inactive = no such curve, though single readings can be large; an effect the other way counts as inactive or inconclusive. Potency is the fitted concentration of half-maximal effect.

SMILES	HepG2 viability	TDP1 cell noCPT	HT1080 IDH1KD tx	HT1080NT lethal	TGFb SMAD3 inh	TDP1 cell CPT
CCc1noc(-c2ccc(NC(C)c3ccccc3)c([N+](=O)[O-])c2)n1 (stereo not drawn)	-4%	?	nt	nt	-35%	18µM*
Cc1nc(C(C)NC2CCN(c3cccc(NC(=O)c4ccncc4)c3)CC2)cs1 (stereo not drawn)	nt	-21%	nt	nt	nt	?
CC(C)(C)C(=O)CSc1n[nH]c(-c2ccccc2)n1	-2%	?	nt	nt	0%	-25%
Nc1ccc(-c2nc3ccc(-c4nc5ccccc5o4)cc3[nH]2)cc1	-25%	8.2µM*	-1%	-1%	1%	15µM*
COc1ccc(N(CC(=O)NCc2cccs2)S(=O)(=O)c2ccc(C(C)=O)cc2)cc1	2%	?	-5%	1%	-1%	0%
CCCCC(=O)NS(=O)(=O)c1ccc(N=NN(CC)CC)cc1	-12%	-6%	9%	21%	0%	-17%
CC(=O)c1cc(NC(=O)c2ccc([N+](=O)[O-])cc2)c(=O)oc1C	27%	23µM*	18%	13%	42%	?
COc1ccc(C2(CNC(=O)C(=O)Nc3cccc(C(F)(F)F)c3)CCCC2)cc1OC	-20%	18µM*	nt	nt	-30%	21µM*
CC12CCC(=O)N1C(C(=O)Nc1ccc(S(=O)(=O)N3CCCCC3)cc1)CS2 (stereo not drawn)	-1%	-4%	1%	2%	-19%	-13%
COC(=O)c1ccccc1NC(=O)[C@@H]1CCC(=O)N1C1OC(=O)c2c1ccc(OC)c2OC (stereo partly drawn)	12%	-6%	8%	0%	-1%	5%
Cc1nc2c(O)c3c(c(O)c2nc1C)C1C=CC3CC1	-106%	0.52µM*	16µM*	?	?	0.46µM*
Cn1nnnc1SCCCNCc1cc(Br)ccc1OCc1ccccc1	-61%	10µM*	nt	nt	?	23µM*
COc1ccccc1Cc1c(-c2ccc(OC)c(OC)c2)nc2c3ccccc3ccn12	-13%	23µM*	?	?	-57%	?
Cc1nn2c(C)c(C(=O)NCC(C)c3ccccc3)cnc2c1-c1ccccc1 (stereo not drawn)	0%	?	nt	nt	-1%	?
Fc1ccccc1Cc1noc(CN2CCN(C/C=C/c3ccccc3)CC2)n1	-21%	18µM*	-3%	20%	?	18µM*
CC(=O)c1c(C)n(-c2ccc(C)cc2)c2ccc(OC(=O)COc3ccccc3)cc12	-1%	7.3µM*	nt	nt	1%	6.5µM*
CCc1nc2ccc(C(=O)NCCCN3CCCC3=O)cn2c1N(C)C(=O)c1cccc(OC)c1	-7%	-6%	21%	19%	1%	2%
Cn1c(=O)c2c(-c3ccccc3)n(-c3ccccc3S)cc2n(C)c1=O	7%	8%	1%	1%	2%	1%
Clc1nc(NCc2ccco2)c2[nH]cnc2n1	2%	?	nt	nt	19%	-3%
CCC(C)C(=O)OC1CCC=C2C=CC(C)C(CCC3CC(O)CC(=O)O3)C21 (stereo not drawn)	-39%	23µM*	?	12µM*	-3%	?
